Hits are enriched below; roughly 2.3% of the tested compounds scored in any of these assays.
Abeta yeast res: compounds reversing amyloid beta toxicity in yeast | yeast expressing A-beta42, growth rescue, OD600, 48 h; response scale: 0% DMSO, 100% iron-clioquinol control | Potency, µM (doses to about 46.1 µM), actives largely listed as activators | AID 1347071 | actives 0.063% (n = 410,000); also: nearly all actives have a fitted effect of over 55% in size
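Growth rescue measured by 600 nm absorbance after 48 h yeast culture at 30 C with compound. Values normalized between DMSO and an equimolar ferric chloride plus clioquinol control.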
BCR signal inh: inhibitors of chronic active B-cell receptor signaling. ABC-DLBCL IkBa-CBG/CBR reporter, luminescence ratio, 4 h. Potency, µM (top dose mostly 46.1 µM), usual class: inhibitors. actives 0.05% (n = 340,000). AID 493014; active = well fitted inhibition curve with a large enough effect in the signal ratio, with a control signal flat, not every such curve was filed as active; inconclusive = small, poorly fitted or top-dose-only effect, or effect the other way, or a change in a side signal; the % refers to the signal ratio
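TMD8 ABC-DLBCL cells carrying doxycycline-inducible green luciferase fused to IkappaBalpha plus unfused red luciferase were exposed to compounds (up to 46 uM) for 4 hrs at 37C. Activity came from the overlap-corrected green/red luminescence ratio.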
TDP43 rescue: TDP-43 toxicity inhibition in yeast | actives 1.8% (n = 410,000) | TDP-43 expressing yeast growth rescue, BacTiter-Glo, 24 h | AID 652104 | Potency, µM (highest dose often 46.1 µM), most hits filed as activators; also: nearly all actives have a fitted effect of over 50% in size
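Luminescence from BacTiter-Glo reports growth of TDP-43-expressing yeast after 24 hr at 30 deg C with compound. Cells were raffinose-pregrown to mid-log, then seeded in galactose medium at OD600=0.02.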
FUS yeast rescue: FUS proteinopathy suppression in yeast; Potency, µM (titrated, usually from 76.6 µM), hits mostly activators; S. cerevisiae FUS-expressing, growth rescue, OD600, 24 h; actives 0.24% (n = 390,000); also: nearly all actives have a fitted effect of over 55% in size
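S. cerevisiae expressing FUS from galactose induction served as the toxicity model. Growth after 24hr at 30C, read as absorbance at 600 nm, indicates suppression of toxicity; compounds dosed at several concentrations.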
uPA surface inh: blocks generation of uPA at the cell surface | Potency, µM (doses to about 38.3 µM), actives largely listed as inhibitors | cell surface uPA generation assay, qHTS | actives 0.31% (n = 330,000); active = well fitted inhibition curve with a large enough effect; inconclusive = small, poorly fitted or top-dose-only effect; inactive = no such curve, though single readings can be large or run the other way; tested in mouse RAW 264.7 cells; also: nearly all actives have a fitted effect of over 55% in size
aSyn rescue: rescues yeast growth from alpha-synuclein toxicity | Yeast expressing alpha-synuclein, growth rescue, BacTiter-Glo, 24 h | Potency, µM (titrated, usually from 46.1 µM), hits mostly activators | actives 0.14% (n = 370,000) | AID 652106; also: nearly all actives have a fitted effect of over 65% in size
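Screening used galactose-induced yeast with toxic alpha-synuclein levels, exposed to compound for 24 hr at 30 deg C. Cell growth, read with BacTiter-Glo luminescence, gave the measured signal.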
Hits are given with their value; – = inactive; ? = inconclusive; · = no result given. Unless noted, calls follow the shape of the dose curve; as a rule, active = well fitted curve in the direction sought with a large enough effect; inconclusive = small, poorly fitted or top-dose-only effect, or another doubt; inactive = no such curve, though single readings can be large; an effect the other way counts as inactive or inconclusive.

SMILES	Abeta yeast res	BCR signal inh	TDP43 rescue	FUS yeast rescue	uPA surface inh	aSyn rescue
O=C1N[C@@H](Cc2ccccc2)COC(=O)[C@H](Cc2ccc(F)cc2)CC/C=C/C[C@@H]1CC(=O)N(CCO)Cc1ccccc1	–	–	–	?	?	–
COc1cnc(-c2ccccn2)nc1Oc1ccc(F)cc1F	22µM	–	–	–	–	–
O=C(COC(=O)c1ccc(C(F)(F)F)cc1)NC(=O)C1CCCCC1	·	·	·	·	·	–
C#CCOCCOCCOCCNc1nc(N2CCN(C(=O)CCCCCCCCCCNC(=O)[C@H]([C@@H](C)CC)n3cc(CCCCCN)nn3)CC2)nc(N2CCN(C(=O)CCCCCCCCCCNC(=O)[C@H](CO)n3cc(CCCCCN)nn3)CC2)n1	–	?	–	14µM	?	–
Cc1ccc([N+](=O)[O-])cc1NC(=S)NC(=O)C(C)(C)C	?	–	?	–	–	–
COc1ccccc1C(=O)Nc1c(C(=O)N2CCN(c3ccc(F)cc3)CC2)oc2ccccc12	–	·	–	–	·	·
Fc1ccccc1CSc1nnc(-c2cccnc2)o1	–	–	?	–	–	–
Cc1nc(N2CCOCC2)[nH]c(=O)c1CCC(C)C	–	–	–	?	·	–
Cc1ccc(NC(=O)CSCc2cnn(-c3ccccc3)c2-n2cccc2)c(Cl)c1	–	·	–	–	·	·
Cc1cccc(NC(=O)CC2C(=O)OCCN2Cc2ccccc2)c1 (stereo unspecified)	–	·	14µM	–	·	·
S=c1[nH]nc(COc2ccc(Cl)cc2)n1Cc1ccco1	12.6µM	–	?	–	–	–
O=C(/C=C/c1ccccc1)CC(O)(c1ccccc1)C(F)(F)F (stereo unspecified)	–	?	12.6µM	–	–	?
C#CCOCCOCCOCCNc1nc(N2CCN(C(=O)CCCCCCCCCCNC(=O)[C@H](CO)n3cc(CCCSC)nn3)CC2)nc(N2CCN(C(=O)CCCCCCCCCCNC(=O)[C@H](CCCCN)n3cc(CCO)nn3)CC2)n1	–	?	?	12.6µM	–	–
COc1ccc(C(=O)CSc2nc3ccccc3n2CC(=O)NC(C)(C)C)cc1	–	–	–	–	–	14µM
Cc1cccc(C)c1NC(=O)CSCc1cnn(-c2ccccc2)c1-n1cccc1	–	·	25µM	–	·	·
COc1ccccc1CNc1ccc([N+](=O)[O-])cc1C	–	–	?	–	–	–
Cc1ccc2cc3c(NC(=O)c4ccco4)nn(C)c3nc2c1	–	–	?	·	–	–
N/C(=N\OC(=O)CCC1CCCCC1)c1cccnc1	–	?	13µM	–	–	–
COCCn1cnnc1SCC(=O)Nc1sc2c(c1C#N)CCC2	–	?	–	·	–	–
COc1cc(C(=O)NCC(c2ccccc2)N(C)C)ccc1OCc1c(C)noc1C (stereo unspecified)	–	–	–	–	7.94µM	–
CC1CCCN(S(=O)(=O)c2ccc(CN3C(=O)c4cccnc4C3=O)cc2)C1 (stereo unspecified)	–	–	?	–	–	0.562µM
O=C1c2ccccc2CCC12N=NCC2c1ccc(Br)cc1 (stereo unspecified)	–	–	12.6µM	–	–	·
Fc1ccccc1CNc1ncnc2sccc12	–	–	11.2µM	–	–	–
COc1ccc2cc(-c3csc(-c4cccnc4)n3)ccc2c1	–	–	–	–	–	–
CCCCC(=O)NC(=S)Nc1cc([N+](=O)[O-])ccc1OC	–	–	7.08µM	–	–	–
SMILES	Abeta yeast res	BCR signal inh	TDP43 rescue	FUS yeast rescue	uPA surface inh	aSyn rescue
CCCCCCCN(C(=O)CCl)c1cccc(C)c1	–	?	–	–	–	–
Cc1ccc(C)c(Cn2c(=O)n(CCCCC(=O)NCc3ccccc3Cl)c(=O)c3ccccc32)c1	–	·	–	–	·	·
Fc1cccc(Cl)c1CSc1nnc(CNc2ccccc2)o1	–	?	18µM	–	–	?
CC(C)N(C(=O)CSc1nc2c([nH]1)c(=O)n(C)c(=O)n2C)c1ccccc1	–	–	–	–	–	–
COC(=O)[C@]1(Cc2ccccc2)N[C@H](c2ccc(-c3cccc(Cl)c3)c(OC)c2)[C@@H]2C(=O)N(C)C(=O)[C@@H]21	–	·	–	14.1µM	?	–
O=C(C[C@H]1C/C=C\CC[C@H](Cc2ccc(F)cc2)C(=O)O[C@@H](c2ccccc2)CNC1=O)N[C@@H](CO)Cc1ccccc1	–	–	–	–	–	–
COc1ccc(CC(=O)O/N=C(\N)c2ccncc2)cc1	–	?	–	–	–	–
COC(=O)c1cc(NC(=O)CC2C(=O)OCCN2Cc2ccccc2)cc(C(=O)OC)c1 (stereo unspecified)	–	·	?	–	·	·
Cc1cc(C)c(NS(=O)(=O)c2ccc(-c3cnc(C4CC4)o3)cc2)c(C)c1	13µM	·	?	–	·	·
COc1ccc(N=Cc2cc(Cc3ccccc3Cl)cc([N+](=O)[O-])c2O)cc1OC	–	–	–	–	–	–
CC1CCCN(c2c3c(nc4ccccc24)CCCC3)C1 (stereo unspecified)	–	–	–	–	–	–
C=CCC[C@H](CCCCC)OC(=O)/C=C/[C@H](O)[C@@H](O)C[C@H](O)CC=C	–	·	–	–	·	?
CCOC(=O)c1c(-c2ccc(OC)cc2)csc1NC(=O)CSc1nnc(C)c(=O)[nH]1	–	–	–	–	–	–
CCCCN(C)C(=O)c1cc2cc3ccc(OC)cc3nc2o1	–	–	16µM	–	–	–
C#CCOCCOCCOCCNc1nc(N2CCN(C(=O)CCCCCCCCCCNC(=O)[C@@H](CCC(=O)O)n3cc(CCCCCN)nn3)CC2)nc(N2CCN(C(=O)CCCCCCCCCCNC(=O)[C@H]([C@@H](C)CC)n3cc(CCCCCN)nn3)CC2)n1	–	?	–	?	–	–
N#C/C(=C/c1ccc(N2CCCCCC2)o1)c1ccc(Cl)cc1	–	?	–	22µM	·	–
O=C(Nc1cc(=O)[nH]c(=O)[nH]1)c1cccc(C(F)(F)F)c1	–	–	–	–	–	–

Compound activity deposited in PubChem BioAssay by National Center for Advancing Translational Sciences (NCATS).
